Records with an inconclusive call do not appear. Calls of active or inactive are those of the source. Unless noted, the call rests on the fitted dose curve; in most records, active means well fitted curve in the direction sought with a large enough effect in the repeat runs; inconclusive means weak or mixed curves; inactive means no such curve, though single readings can be large; an effect the other way counts as inactive or inconclusive.
How the values were obtained:
[1] = qHTS assay to identify small molecule antagonists of the estrogen receptor alpha (ER-alpha) signaling pathway using the BG1 cell line in the presence of 0.1 nM 17-beta-estradiol - cell viability counter screen (AID 1259241); further: nearly all actives have a fitted effect of over 40% in size
Procedure, shortened: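 CellTiter-Fluor read (30 min, 37C) on ER-alpha/ERE-luc VM7Luc4E2 cells; 22 hr compound treatment; agonist 0.1 nM E2 final; same-well multiplex.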

[2] = qHTS assay to identify small molecule antagonists of the androgen receptor (AR) signaling pathway using the MDA cell line in the presence of 0.5 nM R1881 - cell viability counter screen (AID 1259242); further: nearly all actives have a fitted effect of over 45% in size
Procedure, shortened: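 Cytotoxicity toward MDA-kb2 cells is measured by CellTiter-Fluor live-cell protease fluorescence after 16 hr compound exposure at 37C in the presence of 0.5 nM R1881 stimulator.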

[3] = target: Estrogen receptor (Homo sapiens) (UniProt P03372); assay: qHTS assay to identify small molecule antagonists of the estrogen receptor alpha (ER-alpha) signaling pathway using the BG1 cell line in the presence of 0.1 nM 17-beta-estradiol (AID 1259244); further: nearly all actives have a fitted effect of over 50% in size; further: potency means the concentration at half of the fitted maximal effect
Procedure, shortened: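 After 5 days in hormone-depleted medium (charcoal-stripped serum, no phenol red), VM7Luc4E2 cells were seeded, incubated 24 h, then co-treated with compound and 0.1 nM (final) estradiol for 22 h before luminescence detection.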

[4] = qHTS assay to identify small molecule HDAC inhibitors (AID 1259364); further: top concentration of the series differs between compounds; nearly all actives have a fitted effect of over 45% in size
Procedure, shortened: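 Homogeneous cell-based luminescent assay of endogenous class I/II HDAC activity; HCT-116 cells, 2 h compound exposure, 30 min HDAC-Glo development at RT.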

[5] = qHTS assay to identify small molecule HDAC inhibitors - cell viability counter screen (AID 1259365); further: series mostly up to about 92 µM; nearly all actives have a fitted effect of over 50% in size
Procedure, shortened: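 To flag cytotoxic hits, 1,500 wild-type HCT-116 cells per well, plated the day before, receive test compounds for 2hr at 37 C before CellTiter-Glo reagent and a luminescence read.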

[6] = qHTS assay to identify small molecule agonists of the sonic hedgehog signaling (Shh) pathway - cell viability counter screen (AID 1259366); further: nearly all actives have a fitted effect of over 50% in size
Procedure, shortened: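 Fluorescence from CellTiter-Fluor reports live cells in this counter screen. NIH/3T3-derived Gli1-Luc reporter cells receive test compounds for 24hr at 37C; reagent goes in at 23hr.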

[7] = qHTS assay to identify small molecule antagonists of the sonic hedgehog signaling (Shh) pathway - cell viability counter screen (AID 1259367); further: nearly all actives have a fitted effect of over 55% in size
Procedure, shortened: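 Cells: 3T3 Gli1-Luc, 2,000/well, 4 hr pre-incubation. Compounds in DMSO, then conditioned medium. Incubation 24 hr, 37C, 5% CO2. CellTiter-Fluor at 23 hr, 1 hr, fluorescence.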

[8] = qHTS assay to identify small molecule agonists of the sonic hedgehog signaling (Shh) pathway (AID 1259368; calls by dose curve;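 further: NIH/3T3-derived 3T3Gli1-Luc cells carrying a stable Gli1-driven firefly luciferase reporter; series mostly up to about 92 µM; nearly all actives have a fitted effect of over 15% in size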)
Procedure, shortened: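 Steps: seed 3T3 Gli1-Luc cells, incubate 4 hr at 37 C, pin-transfer compounds in DMSO alongside a positive control, incubate 24 hr, add luciferase detection reagent, wait 30 min at room temperature, read luminescence.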

[9] = qHTS assay to identify small molecule phospholipidosis (PLD) inducers (AID 1259344; active means well fitted curve in the direction sought with a large enough effect; an effect the other way counts as inactive or inconclusive)
Procedure, shortened: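 Phospholipidosis is scored by imaging LipidTOX-stained pits in HepG2 cells exposed to compound for 24 h at 37 C; pit counts and integrated intensities per well and per cell serve as outputs.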
On the % scale 0 is the no-effect control and ±100 the full control effect.

Sequence of Estrogen receptor (Homo sapiens) (P03372 whole entry, looked up): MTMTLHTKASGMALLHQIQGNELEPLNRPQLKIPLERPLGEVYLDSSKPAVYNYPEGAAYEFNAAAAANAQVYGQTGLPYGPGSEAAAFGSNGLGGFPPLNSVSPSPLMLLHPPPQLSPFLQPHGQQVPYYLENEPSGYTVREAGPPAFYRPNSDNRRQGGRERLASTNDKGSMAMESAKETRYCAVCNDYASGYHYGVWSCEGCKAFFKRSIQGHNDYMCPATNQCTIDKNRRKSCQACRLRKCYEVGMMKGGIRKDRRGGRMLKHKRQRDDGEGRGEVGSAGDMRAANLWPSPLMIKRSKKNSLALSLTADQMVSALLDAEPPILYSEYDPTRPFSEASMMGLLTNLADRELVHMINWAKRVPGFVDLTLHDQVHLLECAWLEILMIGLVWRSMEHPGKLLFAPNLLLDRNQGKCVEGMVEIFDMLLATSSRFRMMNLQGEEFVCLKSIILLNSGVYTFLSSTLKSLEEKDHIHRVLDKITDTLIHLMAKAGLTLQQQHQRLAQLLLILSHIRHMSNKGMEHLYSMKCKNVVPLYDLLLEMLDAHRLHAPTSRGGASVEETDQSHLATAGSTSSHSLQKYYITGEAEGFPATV

CC(COc1ccc(C(C)(C)C)cc1)OS(=O)OCCCl (stereo not drawn)
inactive: Potency [1] | Potency [2] | Potency [4] | Potency [5] | Potency [6] | Potency [7]
active: Potency [3] 1.38 µM

CCCCC(=O)O[C@]1(C(=O)CO)[C@@H](C)C[C@H]2[C@@H]3CCC4=CC(=O)C=C[C@]4(C)[C@@]3(F)[C@@H](O)C[C@@]21C
inactive: Potency [1] | Potency [2] | Potency [3] | Potency [4] | Potency [5] | Potency [6] | Potency [7] | Potency [8]

CC(C)(C)C(=O)C(Oc1ccc(Cl)cc1)n1ccnc1 (stereo not drawn)
inactive: Potency [1] | Potency [2] | Potency [3] | outcome [9] | Potency [4] | Potency [6] | Potency [7] | Potency [8]

O=C(O)c1cccc(O)c1
inactive: Potency [1] | Potency [2] | Potency [3] | Potency [4] | Potency [5] | Potency [6] | Potency [7] | Potency [8]

ON(Cc1ccccc1)Cc1ccccc1
inactive: Potency [1] | Potency [2] | Potency [3] | Potency [4] | Potency [5] | Potency [6] | Potency [7] | Potency [8]

O=S1OCCO1
inactive: Potency [1] | Potency [2] | Potency [3] | Potency [4] | Potency [5] | Potency [6] | Potency [7] | Potency [8]

CC(C)c1nnc2ccc(-c3ocnc3-c3cc(F)ccc3F)cn12
inactive: Potency [1] | Potency [2] | Potency [4] | Potency [5] | Potency [6] | Potency [7] | Potency [8]
active: Potency [3] 30.6 µM

COC(OC)(C(=O)c1ccccc1)c1ccccc1
inactive: Potency [1] | Potency [2] | Potency [3] | Potency [4] | Potency [5] | Potency [6] | Potency [7] | Potency [8]

CCC(C)(O)CCC=C(C)C (stereo not drawn)
inactive: Potency [1] | Potency [2] | Potency [3] | Potency [4] | Potency [5] | Potency [6] | Potency [7] | Potency [8]

Cc1ccc(S)cc1
inactive: Potency [1] | Potency [2] | Potency [3] | Potency [4] | Potency [5] | Potency [6] | Potency [7] | Potency [8]

Nc1ccc(S(=O)(=O)O)c(N)c1
inactive: Potency [1] | Potency [2] | Potency [3] | Potency [4] | Potency [5] | Potency [6] | Potency [7] | Potency [8]

OC/C(Br)=C(\Br)CO
inactive: Potency [1] | Potency [2] | Potency [3] | Potency [4] | Potency [5] | Potency [6] | Potency [7] | Potency [8]

c1ccc(COCc2ccccc2)cc1
inactive: Potency [1] | Potency [2] | Potency [3] | Potency [4] | Potency [5] | Potency [6] | Potency [7] | Potency [8]

C=CCCCCCCCCCCCCCCCC
inactive: activity change, negative = cytotoxicity [1] 0.274% [at 8.39 µM] | viability change, negative = cytotoxic [2] 2.55% [at 8.39 µM] | activity change, negative = inhibition [3] 11.9% [at 8.39 µM] | activity change, negative = inhibition [4] 2.22% [at 8.39 µM] | activity change, negative = cytotoxicity [5] -1.22% [at 8.39 µM] | viability change, negative = cytotoxic [6] 4.48% [at 8.39 µM] | viability change, negative = cytotoxic [7] 0.663% [at 8.39 µM] | activity change [8] 0.635% [at 8.39 µM, stronger effect = higher value]

CCOC(=O)c1ccccc1C
inactive: Potency [1] | Potency [2] | Potency [3] | Potency [4] | Potency [5] | Potency [6] | Potency [7] | Potency [8]

CCOC(=N)CC(=O)OCC
inactive: Potency [1] | Potency [2] | Potency [3] | Potency [4] | Potency [5] | Potency [6] | Potency [7]

CC(N)CN (stereo not drawn)
inactive: Potency [1] | Potency [2] | Potency [3] | Potency [4] | Potency [5] | Potency [6] | Potency [7]

CN1Cc2cc(C(=O)N3CCC(C4CCNCC4)CC3)ccc2N[C@@H](CC(=O)O)C1=O
inactive: Potency [1] | Potency [2] | Potency [3] | Potency [4] | Potency [5] | Potency [6] | Potency [7]

OCCSc1ccccc1
inactive: Potency [1] | Potency [2] | Potency [3] | Potency [4] | Potency [5] | Potency [6] | Potency [7] | Potency [8]

CC#N
inactive: Potency [1] | Potency [2] | Potency [3] | Potency [4] | Potency [5] | Potency [6] | Potency [7] | Potency [8]

Cc1cc(OI)c(C(C)C)cc1-c1cc(C(C)C)c(OI)cc1C
inactive: Potency [1] | Potency [2] | outcome [9] | Potency [4] | Potency [5] | Potency [6] | Potency [7]

Reference: PubChem BioAssay (Tox21)
